Epigenetic reg: derepresses silenced GFP reporter in murine cells; murine LDR cells, GFP reporter derepression, 30 h; Potency, µM (series often up to 53.9 µM), for inactives: top-dose GFP activation, most hits filed as activators; 280,000 tested, 0.2% active; active = well fitted activation curve with a large enough effect; note: potency is the fitted concentration of half-maximal effect; % of control where 0% means no effect; nearly all actives have a fitted effect of over 60% in size
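In this reporter-derepression format, murine cells bearing a silenced integrated CMV-GFP locus incubate with test compound (30 h, 37 C), then are washed and imaged; fluorescent objects of 20–120 um count as induced cells.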
D1 potentiator: enhances dopamine response at the human D1 receptor; HEK293 TREx D1 cells, calcium flux, dopamine EC20 potentiation; potentiation, % at 10 µM; 360,000 tested, 0.036% active; AID 504651; in the data active = potentiation above about 30%; note: 0% is about no effect
Target sequence (P21728 whole entry, looked up): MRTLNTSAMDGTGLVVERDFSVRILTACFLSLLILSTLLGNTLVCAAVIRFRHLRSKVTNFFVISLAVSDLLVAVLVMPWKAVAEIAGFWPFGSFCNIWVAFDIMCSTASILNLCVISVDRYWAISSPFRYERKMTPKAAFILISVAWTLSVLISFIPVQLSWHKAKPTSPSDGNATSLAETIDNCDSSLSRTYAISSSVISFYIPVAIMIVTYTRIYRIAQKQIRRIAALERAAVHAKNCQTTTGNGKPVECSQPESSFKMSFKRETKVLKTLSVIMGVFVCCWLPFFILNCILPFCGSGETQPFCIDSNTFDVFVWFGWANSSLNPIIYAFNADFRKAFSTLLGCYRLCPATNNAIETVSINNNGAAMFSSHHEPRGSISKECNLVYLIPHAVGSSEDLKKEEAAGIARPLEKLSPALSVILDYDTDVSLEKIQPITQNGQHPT
D1 antag: blocks dopamine activation of the human D1 receptor; P21728; HEK293 TREx D1 cells, calcium flux, dopamine EC80; hits give low values; activity change, negative = inhibition, % at 10 µM; 360,000 tested, 3.2% active; in the data active = activity change below about -30%; note: % is set by controls: 0 for no effect and ±100 for the full control effect
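Tetracycline-induced HEK293 T-REx cells with force-coupled D1 receptor were loaded with a no-wash calcium dye. Compound was added after a 10 s baseline and read kinetically for 180 s; EC80 dopamine was then added and calcium flux followed another 180 s.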
TRHR ag: TRH receptor (human) agonism | P34981 | TRHR cells, calcium flux fluo-8, FDSS agonist mode | activation, % at 2 µM | 360,000 tested, 0.18% active; note: 0% is about no effect
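TRHR-expressing cells, plated overnight in medium with 10% serum, were loaded with fluo-8 calcium dye at room temperature. After a 10 s baseline, library compound was pin-added and calcium release was recorded kinetically (ex 480/em 530) as agonist response.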
D1 ag: activates the human D1 dopamine receptor | P21728 | 360,000 tested, 1% active | HEK293 T-REx D1 cells, calcium flux, agonist mode | activation, % at 2 µM; note: 0% is about no effect
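Tetracycline-induced HEK293 TREx D1 cells, force-coupled to calcium signalling, were dye-loaded with a no-wash calcium kit. Compound was pin-added after a 10 s baseline. Fluorescence was read kinetically at 1 cycle/s for 180 s, with calcium rises flagged as agonism.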
TRHR enhancer: allosterically enhances the human TRH receptor | TRHR cells, fluo-8 calcium fluorescence, EC20 TRH enhancement | enhancement, % at 2 µM | 360,000 tested, 0.66% active | P34981; in the data active = enhancement above about 30%; note: 0% is about no effect
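Enhancer read-out: after compound pinning and an initial kinetic agonist-mode read, an EC20 of TRH (10 nM final) was injected and fluo-8 calcium signal (Ex 480/Em 530) followed at 1 s/cycle for 100 cycles in TRHR-expressing cells.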
* = called active by the depositor; · = no result shown; ! = not active in a repeat; [ ] = dose if it differs, or a comment. In the library only some 4.6% were active in any assay of this set; here they are far more common. Cut-off read from the data, not from the text of the source, unless noted: active = activation above about 30%; inactive = the rest.

SMILES	Epigenetic reg	D1 potentiator	D1 antag	TRHR ag	D1 ag	TRHR enhancer
O=C(NCCC1=CCCCC1)c1ccc(Cl)cc1	0%	-6	-41*	-3	19	13
COc1cccc(CNC(=O)CSc2ncc(S(=O)(=O)c3ccc(C)c(Cl)c3)c(=O)[nH]2)c1	2%	-1	-3	0	3	1
O=C(Nc1ccccc1C(=O)N/N=C/c1ccncc1)c1ccccc1	3%	-11	-32*	0	3	0
CN(C)CCCN(Cc1ccccc1)C(=S)Nc1ccc(SC(F)F)cc1	0%	-12	-9	3	32*	1
CCC(=O)NC(=S)Nc1cc(C(=O)O)ccc1OC	0%	-2	6	0	-3	2
COc1ccc(C(=O)NNC(=S)NC(=O)C(C)(C)C)cc1	3%	-4	-35*	79*	306*	-11
CC(Sc1nnc(Nc2ccccc2)s1)C(=O)Nc1nc(-c2ccccc2)cs1 (centres undefined)	1%	-1	·	1	10	0
OCC1(CCOc2ccccc2)CCN(Cc2ccccc2C(F)(F)F)CC1	·	0	4	1	9	-1
CCCc1cc(C(=O)Nc2ccc(C(=O)c3ccccc3)cc2)n(C)n1	·	-12	-32*	3	14	-9
CSc1ccc(CCNC(=O)c2ccc(CS(=O)Cc3ccccc3Cl)o2)cc1 (centres undefined)	·	1	-38*	0	6	-7
Cc1ccc(NC(=O)c2ccco2)c(OCc2cc(=O)n3cc(C)sc3n2)c1	1%	1	9	0	7	3
CCOC(=O)CNC(=O)COc1ccc(Cl)cc1Br	0%	2	5	-1	0	-1
CCOC(=O)N1CCN(C(=O)CCS(=O)(=O)c2cc3c(cc2Cl)NC(=O)CO3)CC1	·	-11	21	0	4	0
O=C1[C@H]2[C@H]3[C@H](O)[C@H](O)C/C(=N/OC[C@@H](O)COCc4ccco4)[C@@H]3CC[C@@H]2C(=O)N1Cc1ccccc1	1%[10.1 µM]	·	·	·	·	·
COc1ccc(-c2nc(NC(=O)c3[nH]c(C)c(C(C)=O)c3C)sc2C)cc1	-3%	-12	-91*	0	15	1
CCOC(=O)c1c(NC(=O)CSc2nnc(Cc3ccccc3)o2)sc(C(C)=O)c1C	-1%	-10	-36*	-1	1	-2
CCCCC#CC1C=CC(Oc2cc(OC)c(OC)c(OC)c2)C(COC(=O)OCC)O1 (centres undefined)	5%[10.1 µM]	·	·	·	·	·
Cc1ccc(SCc2cc(=O)[nH]c(SCC(=O)Nc3cc(Cl)ccc3Cl)n2)cc1	0%	7	-34*	0	-3	6
COc1ccc(C)c2sc(N(Cc3cccnc3)C(C)=O)nc12	0%	4	·	0	-1	5
Cc1ccc(Cl)cc1N1CCN(CC(=O)Nc2ccc(CN3CCCCC3)cc2)CC1	0%	-8	-48*	4	54*	13
CC1=C(C(=O)Nc2ccccc2)C(c2ccc(O)cc2)n2nc(-c3ccc(Cl)cc3)nc2N1 (centres undefined)	-1%	-7	-20	3	0	4
Cn1cnc(S(=O)(=O)N2CCN(c3cccc(C(F)(F)F)c3)CC2)c1	·	-6	-32*	0	10	0
O=C(NCc1ccccc1)c1ccc(CS(=O)(=O)c2c(Cl)cccc2Cl)o1	-1%	-3	-4	-1	2	-10
COc1ccc(C(=O)Nc2nc3ccc(OC)cc3s2)cc1	·	-2	-12	0	3	-11
COc1ccc(-n2nc(C(=O)Nc3ccc(Cl)cn3)c3c4ccccc4n(C)c3c2=O)cc1Cl	1%	4	-14	1	1	-1
O=C(NCCN1CCCCC1)c1ccc(Cc2nc3ccccc3[nH]2)cc1	3%	·	·	·	·	·
COC(=O)c1ccc(C(=O)OC)c(NC(=O)COC(=O)c2ccc(OC)c(OC)c2OC)c1	2%	-5	-86*	0	0	-5
O=S(=O)(Nc1cccc(CCc2ccccn2)c1)c1ccc2ccccc2c1	-2%	-6	4	0	32*	3

Assay outcomes (PubChem)
